An excerpt weighted towards active compounds, which were near 21% of everything screened.
Cycloheximide cs: counter-screen for Shiga toxin inhibitors: cycloheximide protein synthesis inhibition; cell reporter, cycloheximide protein synthesis inhibition counterscreen; max response, %; 300,000 tested, 12% active; AID 2314; in the data active = max response mostly above about 13%, no sharp cut-off; inactive = mostly below about 14%; note: read at 38.3 µM for the half of the compounds with a filed dose; 0% is about no effect
Pf growth 96h: P. falciparum growth inhibition at 96 hours. P. falciparum luciferase reporter growth, 96 h. Potency, µM (series often up to 28.7 µM), for inactives: top-dose activity change, negative = inhibition, most hits filed as inhibitors. 320,000 tested, 6.9% active. AID 504834; note: potency is the fitted concentration of half-maximal effect; % is set by controls: 0 for no effect and ±100 for the full control effect
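Parasite growth measured via integrated firefly luciferase reporter in P. falciparum. Infected erythrocytes at 2% hematocrit, 0.05% parasitemia final were treated 96 hours at 37 C under 5% CO2, and luminescence was read.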
Shiga toxin inh: Shiga toxin inhibition; Vero cells, Shiga toxin protein synthesis inhibition reporter; inhibition, % at 38.7 µM; 290,000 tested, 9.2% active; AID 2315; in the data active = inhibition mostly above about 28%, no sharp cut-off; inactive = mostly below about 43%; note: 0% is about no effect
Pf growth 48h: inhibits P. falciparum growth in the first generation, 48 h; P. falciparum luciferase growth in erythrocytes, 48 h; Potency, µM (highest dose often 28.7 µM), without a hit: at the highest dose activity change, negative = inhibition, actives largely listed as inhibitors; 310,000 tested, 5.9% active; AID 504832; note: potency is the fitted concentration of half-maximal effect; % is set by controls: 0 for no effect and ±100 for the full control effect
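Compounds are pin-transferred into medium, infected erythrocytes (2% hematocrit, 0.1% parasitemia final) are added, and plates sit one parasite generation at 37 C in 5% CO2. Detection reagent is then added and luminescence measured.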
NS1 function inh: blocks influenza NS1 protein function. Potency, µM (titrated, usually from 46.1 µM), inactives show top-dose activity, positive = more growth. 270,000 tested, 0.4% active. AID 2326; calls by dose curve; note: potency is the fitted concentration of half-maximal effect; actives are rising curves; nearly all actives have a fitted effect of over 50% in size
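Read-out: OD600 growth recovery of NS1-expressing budding yeast. Cells grown overnight at 30C in -URA glucose medium, washed, resuspended and diluted 1:100 in 2% galactose assay medium, pH 6.0. Same strain lacking NS1 served as positive control.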
An asterisk follows results filed as active. Unless noted, calls come from the whole dose curve; as a rule, active = well fitted inhibition curve with a large enough effect; inconclusive = small, poorly fitted or top-dose-only effect, or another doubt; inactive = no such curve, though single readings can be large or run the other way.

How did CN(Cc1ccccc1)c1ccc(C(=O)O)cc1[N+](=O)[O-] do in these assays?
Cycloheximide cs: -2; Pf growth 96h: inconclusive; Shiga toxin inh: -5; Pf growth 48h: 0%; NS1 function inh: -9%

What do the screens show for `CC1CN(S(=O)(=O)c2cccc(C(=O)Nc3ccc4c(c3)CCC4)c2)CC(C)O1` (centres undefined)?
Cycloheximide cs: 16; Pf growth 96h: inconclusive; Shiga toxin inh: 28; Pf growth 48h: -12%; NS1 function inh: -3%

Results for CC1CCCC(NC(=O)NC(=O)COC(=O)c2ccc(O)cc2O)C1C (centres undefined) ?
Pf growth 96h: inconclusive; Pf growth 48h: 7.4µM*

How did COC(=O)c1ccc(-n2cncn2)c(F)c1 do in these assays?
Cycloheximide cs: 1; Pf growth 96h: inconclusive; Shiga toxin inh: 4; Pf growth 48h: 14%; NS1 function inh: 7%

Results for COc1cccc(C2/C(=C(/O)c3ccc4c(c3)OCO4)C(=O)C(=O)N2CCN2CCOCC2)c1 (centres undefined) ?
Cycloheximide cs: 9.6*; Pf growth 96h: inconclusive; Shiga toxin inh: 10; Pf growth 48h: -4%; NS1 function inh: 21%

Results for COC(=O)c1nn(-c2ccc3c(c2)CCN3C(C)=O)cc1O ?
Cycloheximide cs: -11; Pf growth 96h: 33%; Shiga toxin inh: -36; Pf growth 48h: 1.3µM*; NS1 function inh: 3%

What do the screens show for `CCOc1ccc(-c2c(=O)n(OCc3ccccn3)c3ccccc3[n+]2[O-])cc1`?
Cycloheximide cs: 17; Pf growth 96h: inconclusive; Shiga toxin inh: 50*; Pf growth 48h: inconclusive; NS1 function inh: -4%

How did CCOc1ccccc1OCCCC(=O)ON=C(N)c1ccccc1 do in these assays?
Pf growth 96h: 34%; Pf growth 48h: 16%

How did CN1CCC(=NNC(=O)C(=O)Nc2ccc(F)cc2)CC1 do in these assays?
Cycloheximide cs: 38*; Pf growth 96h: 3%; Shiga toxin inh: 74*; Pf growth 48h: 51%; NS1 function inh: -8%

What do the screens show for `CC1(C)Cc2nc3sc4c(N(CCO)CCO)nnnc4c3cc2CO1`?
Cycloheximide cs: 29*; Pf growth 96h: 16%; Shiga toxin inh: 78*; Pf growth 48h: 24%

Results for CCNC(=O)C1Cc2ccccc2CN1S(=O)(=O)c1ccc(F)cc1 (centres undefined) ?
Cycloheximide cs: 0; Pf growth 96h: 25%; Shiga toxin inh: -3; Pf growth 48h: 0.83µM*; NS1 function inh: -68%

Results for CC(=O)Nc1cc2c(cc1NC(=O)Cn1nc(-c3ccccc3)ccc1=O)OCCO2 ?
Cycloheximide cs: -3; Pf growth 96h: -13%; Shiga toxin inh: -2; Pf growth 48h: -24%; NS1 function inh: 10%

How did O=C(OCCCOc1ccc(F)cc1)c1ccc(O)cc1O do in these assays?
Cycloheximide cs: 21*; Pf growth 96h: 27%; Shiga toxin inh: 21; Pf growth 48h: 24%; NS1 function inh: -66%

Results for CC(C)OP(=O)(OC(C)C)C(O)c1ccc(N(C)C)cc1 (centres undefined) ?
Cycloheximide cs: -3; Pf growth 96h: 8%; Shiga toxin inh: -7; Pf growth 48h: 16%; NS1 function inh: -1%

How did O=C(NNC(=O)c1ccccc1OCc1ccc(F)cc1)c1ccncc1 do in these assays?
Pf growth 96h: 4%; Pf growth 48h: inconclusive

What do the screens show for `CC1CCc2nn(CC(=O)N3CCc4ccccc43)cc2C1` (centres undefined)?
Cycloheximide cs: -4; Pf growth 96h: 10µM*; Shiga toxin inh: -4; NS1 function inh: -5%

Results for Cc1cc(NC(=O)CCC(=O)N(c2ccccc2)C2(C(=O)NC3CCCCC3)CCCC2)no1 ?
Cycloheximide cs: -4; Pf growth 96h: 162%; Shiga toxin inh: -16; Pf growth 48h: inconclusive; NS1 function inh: -12%

Results for Cc1ccc(C(=O)Cc2nc3ccccc3[nH]2)cc1 ?
Cycloheximide cs: 36*; Pf growth 96h: inconclusive; Shiga toxin inh: 65*; Pf growth 48h: 0.37µM*; NS1 function inh: -51%

What do the screens show for `CC(=O)N1CCN(CC(O)COc2ccc(S(=O)(=O)N3CCOCC3)cc2)CC1` (centres undefined)?
Pf growth 96h: -13%; Pf growth 48h: 10%

Results for COC(=O)C(Nc1ccccc1Cl)(c1cc(C)c(O)c(C)c1)C(F)(F)F (centres undefined) ?
Cycloheximide cs: -2; Shiga toxin inh: 4; Pf growth 48h: 9.3µM*; NS1 function inh: -71%

Results for CCCCN(C(=O)c1ccc2c(c1)OCCO2)c1c(N)n(CC(C)C)c(=O)[nH]c1=O ?
Pf growth 96h: 1%; Pf growth 48h: -13%

How did Cc1ccc(SCCC(=O)N/N=C/c2ccncc2)cc1 do in these assays?
Cycloheximide cs: -1; Pf growth 96h: 81%; Shiga toxin inh: -8; Pf growth 48h: 31%

How did Cc1cccc(Nc2ncnc3nc[nH]c23)c1C do in these assays?
Cycloheximide cs: 6; Pf growth 96h: 3%; Shiga toxin inh: 30; Pf growth 48h: 15%; NS1 function inh: -2%

What do the screens show for `COc1cccc(C(=O)/C=C/Nc2ccc(S(=O)(=O)Nc3cc(OC)nc(OC)n3)cc2)c1`?
Cycloheximide cs: 34*; Pf growth 96h: 20%; Shiga toxin inh: 69*; Pf growth 48h: 0%; NS1 function inh: 1%

How did O=C(CCCOc1ccc(Cl)cc1Cl)N1CCN(c2ccccn2)CC1 do in these assays?
Cycloheximide cs: -2; Shiga toxin inh: 27; Pf growth 48h: inconclusive; NS1 function inh: -90%

What do the screens show for `CCCCCC(=O)NNC(=O)c1ccc(-c2ccccc2)cc1`?
Cycloheximide cs: 7; Pf growth 96h: -5%; Shiga toxin inh: 6; Pf growth 48h: -7%; NS1 function inh: 2%

Results for CCc1c(C(=O)NNC(=O)Nc2ccc3c(c2)OCO3)csc1C ?
Cycloheximide cs: 38*; Pf growth 96h: -27%; Shiga toxin inh: 20; Pf growth 48h: 28%; NS1 function inh: -6%

Results for CCOc1ccc(/C=N/NS(=O)(=O)c2ccc(C)cc2)cc1OC ?
Cycloheximide cs: -1; Pf growth 96h: -15%; Shiga toxin inh: -3; Pf growth 48h: -17%; NS1 function inh: 10%

What do the screens show for `Cc1ccc(NC(=O)CCN2C(=O)c3cccc4cccc(c34)C2=O)cc1`?
Cycloheximide cs: -4; Pf growth 96h: inconclusive; Shiga toxin inh: -4; Pf growth 48h: 0%

High-throughput results deposited in PubChem by National Center for Advancing Translational Sciences (NCATS).
